Screens from PubChem.
HT1080 IDH1KD tx: toxicity to HT-1080 IDH1 knockdown cells (counter line); AID 686971; Potency, µM (series often up to 46.1 µM), most hits filed as cytotoxic; HT-1080 IDH1 knockdown viability, ATP luminescence, 48 h; 360,000 compounds, 2% hits
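Luminescent ATP read-out (CellTiter-Glo, 10 min at room temperature) after 48 h compound exposure at 37 °C gave viability of IDH1-knockdown HT-1080 cells. Activity was normalised to DMSO and cell-free wells, then fitted as concentration-response curves.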
KB-V1 cytotox: KB-V1 MDR subline cytotoxicity. KB-V1 MDR cells viability, CellTiter-Glo, 72 h. Potency, µM (top dose mostly 46.1 µM), usual class: cytotoxic. 400,000 compounds, 3.4% hits. AID 1347076; also: nearly all actives have a fitted effect of over 60% in size
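Drug-selected KB-V1 cells, grown in DMEM lacking phenol red with 10% FBS, receive compound titrations; after three days at 37 degrees C, surviving cell ATP is quantified by CellTiter-Glo luminescence and responses normalized and curve-fitted.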
KB-3-1 cytotox: kills parental KB-3-1 adenocarcinoma cells; 400,000 compounds, 1.4% hits; KB-3-1 viability, CellTiter-Glo ATP luminescence, 72 h; Potency, µM (highest dose often 46.1 µM), hits mostly cytotoxic; also: nearly all actives have a fitted effect of over 60% in size
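Cytotoxicity measured as CellTiter-Glo luminescence after 72 h at 37 C. Compound titrations were pinned onto drug-naive KB-3-1 parental adenocarcinoma cells grown in DMEM with 10% FBS, and normalized data fitted to concentration-response curves.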
HT1080-NT tox: kills 2HG-producing HT-1080-NT fibrosarcoma cells; HT-1080-NT fibrosarcoma viability, CellTiter-Glo ATP luminescence, 48 h; Potency, µM (series often up to 46.1 µM), most hits filed as cytotoxic; 360,000 compounds, 1.6% hits;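 also: NT is the 2HG producing partner of a matched IDH1 knockdown line; nearly all actives have a fitted effect of over 55% in size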
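Luminescent CellTiter-Glo readout after 48 hours of compound exposure at 37 degrees C defined viability of HT-1080-NT cells. Activity was normalized to DMSO wells and cell-free media wells; concentration-response curves were fitted and assigned curve classes.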
TDP1 cell noCPT: qHTS for Inhibitors of human tyrosyl-DNA phosphodiesterase 1 (TDP1): qHTS in cells in absence of CPT. AID 686978, 2013. DT40 Tdp1-/- hTDP1 cells, no CPT, ATP luminescence, 48 h. 420,000 compounds, 15% hits. Potency, µM (titrated, usually from 46.2 µM), hits mostly inhibitors; also: nearly all actives have a fitted effect of over 55% in size
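Growth of hTDP1-complemented DT40 Tdp1-knockout cells is measured by ATP luminescence after at least 48 hr compound exposure at 37 °C, with DMSO substituting for the 20 nM CPT used in the parallel screen.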
TDP1 cell CPT: DT40-hTDP1 cell growth loss with CPT. 420,000 compounds, 12% hits. chicken DT40 Tdp1-/-;hTDP1 cells + 20 nM CPT, ATP luminescence, 48 h. Potency, µM (top dose mostly 46.2 µM), usual class: inhibitors. AID 686979; also: nearly all actives have a fitted effect of over 55% in size
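Chicken DT40 Tdp1-/- cells complemented with human TDP1, 400 cells/well, exposed to compounds plus 20 nM camptothecin for at least 48 h at 37 C; viability read as ATP content by CellTiter-Glo luminescence.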
Numbers stand for hits; i = inactive; ? = inconclusive; nt = no result shown; [ ] = remark or other dose. Only some compounds are listed: those with a hit (about 19% of all), similar ones and a draw of the others. Calls follow the shape of the dose curve; as a rule, active = well fitted curve in the direction sought with a large enough effect; inconclusive = small, poorly fitted or top-dose-only effect, or another doubt; inactive = no such curve, though single readings can be large; an effect the other way counts as inactive or inconclusive.

SMILES	HT1080 IDH1KD tx	KB-V1 cytotox	KB-3-1 cytotox	HT1080-NT tox	TDP1 cell noCPT	TDP1 cell CPT
COc1ccc(CNC(=O)[C@H](C)[C@@H]2C[C@@]2(C)[C@@H](NC(=O)OCc2ccccc2)c2ccccc2)cc1OC	i	?	i	i	12µM	15µM
Cc1cccc(C(=O)Nc2cccc(C(=O)OCc3cc(=O)n4nc(C(C)C)sc4n3)c2)c1	nt	nt	nt	nt	15µM	?
N#CC1=C(SCC(=O)Nc2ccccc2)NC(=O)CC1c1ccco1 (centres undefined)	?	15µM	?	14µM	18µM	7.3µM
CC(C)(C)CN1CCN(Cc2cc3ccccc3[nH]2)CC1CCO (centres undefined)	i	i	?	i	i	i
CCOc1ccc(NC(=O)Cn2c(C)cc3ccccc3c2=O)cc1	nt	?	i	nt	i	i
COc1ccc(CN2C(=O)C(CC(=O)NCCc3ccccn3)CC(C(=O)N(C)C)=C2C)cc1 (centres undefined)	i	i	i	i	i	i
O=C(COC(=O)CNC(=O)c1ccc(Cl)cc1Cl)NC(=O)NC1CCCCC1	i	i	i	i	i	i
Cc1nc2nc(SCc3c(F)cccc3Cl)nn2c(C)c1Cc1ccccc1	nt	nt	nt	nt	8.2µM	13µM
CCC1C(=O)NCCN1Cc1ccc2c(c1)CN(Cc1cccc(OC)c1)CCO2 (centres undefined)	nt	nt	nt	nt	i	i[9.04 µM]
CC(C)n1cc(NC(=O)c2cc(-c3ccccc3)on2)cn1	8.2µM	4.1µM	?	16µM	3.7µM	5.2µM
COc1cccc(C(O)c2ncc(-c3cccc4ccccc34)[nH]2)c1 (centres undefined)	i	i	?	?	9.2µM	16µM
CCc1ccc(N(C(=O)c2snc(C(N)=O)c2N)C(C(=O)NCC2CCCO2)c2cccs2)cc1 (centres undefined)	i	i	i	i	21µM	?
CCN1/C(=C/c2cccc[n+]2C)Sc2ccc(OC)cc21	?	i	?	?	2.3µM	2.6µM
CC1=Nc2ccccc2/C1=C(/C)c1c(C)[nH]c2ccccc12	nt	i	?	nt	?	i
CCCN1CCN(c2cc3c(cc2F)c(=O)c(S(=O)(=O)c2ccc(Cl)cc2)cn3C)CC1	nt	i	i	nt	23µM	?
COC(=O)C1CC(O)CN1C(=O)Nc1ccccc1 (centres undefined)	i	i	i	i	i	i
Cc1cc(C)cc(-n2ccnc2SCC(=O)Nc2ccccc2F)c1	nt	i	i	nt	16µM	23µM
CN(C(=O)Cc1noc2ccccc12)c1ccccc1	i	i	i	i	i	i
Cc1ccc2nc(CN3CCN(C(=O)Nc4cccc(C)c4C)CC3)oc2c1	nt	i	i	nt	i	?
CCCCCc1nc2c(=O)n(C)c3ccccc3c2o1	i	i	i	i	?	i
Cc1cc2oc(=O)cc(-c3ccccc3)c2c(C)c1-c1ccc(C(F)(F)F)cc1	i	i	i	i	?	?
Cc1cc([N+](=O)[O-])ccc1NC(=O)/C=C/c1cccs1	i	8.2µM	?	i	?	i
Cc1ccc(/C=C/c2nc3ccccc3n2S(=O)(=O)c2cccc(Cl)c2)cc1	nt	nt	nt	nt	10µM	13µM
COc1ccc(-c2cn(/N=C/c3ccc(Cl)cc3Cl)c(N)n2)cc1	i	?	i	?	?	23µM
Fc1cc(F)cc(-c2c(-c3ccccc3)ncc3ccc(F)cc23)c1	i	i	?	i	7.31µM	13µM
SMILES	HT1080 IDH1KD tx	KB-V1 cytotox	KB-3-1 cytotox	HT1080-NT tox	TDP1 cell noCPT	TDP1 cell CPT
CC(C)c1ccc(NC(=S)Nc2cccc3ccccc23)cc1	i	i	i	i	16µM	18µM
CC(Oc1ccccc1)C(=O)N/N=C/c1ccccn1 (centres undefined)	i	i	i	i	i	?
COc1ccc(OC)c(NC(=O)C(C#N)=Cc2ccco2)c1	i	i	i	i	i	i
COC(=O)c1ccc(Oc2nc3c(c(=O)n(C)c(=O)n3C)n2CCC(C)C)cc1	i	i	i	i	23µM	?
O=c1c(-c2ccccc2)c(O)c2c(n1-c1ccccc1)CCCC2	i	?	i	i	i	i
O=C(N/N=C/c1cc(Br)ccc1O)c1ccncc1	?	i	?	?	1.6µM	4.6µM
Cc1ccc(OCC(=O)NNC(=O)C2CCN(c3nc(C)cc(C)n3)CC2)cc1	i	i	i	i	i	i
CCOc1ccc(CNC(=O)CCn2nc(C)c3c(C)n(-c4ccccc4)nc3c2=O)cc1	nt	i	i	nt	i	i
COc1ccc(C(=O)NCC(c2ccc(N(C)C)cc2)N2CCCC2)c(OC)c1 (centres undefined)	nt	i	i	nt	13µM	?
Oc1c(N=NC(=S)Nc2ccccc2F)c2ccccc2n1Cc1ccccc1Cl	i	i	4.11µM	13µM	5.8µM	6.51µM
CC(=O)c1cccc(NC2c3ccccc3C(=O)N2Cc2ccc3c(c2)OCO3)c1 (centres undefined)	i	i	i	i	20.6µM	?
CCOc1ccc(C(=O)NN2CCOCC2)cc1	i	i	i	i	i	i
CCOc1ccc(S(=O)(=O)NN=C(C)c2cccnc2)cc1	i	i	i	i	i	i
O=C(NCCc1ccccc1)c1cnc2ccccc2n1	i	i	i	i	i	?
Cc1ccccc1S(=O)(=O)NC(=O)C1(C)CCN1C(=O)C1CCCCC1 (centres undefined)	i	i	i	?	i	i
O=C(COc1ccccc1Cl)N(Cc1ccco1)Cc1ccco1	nt	nt	nt	nt	23µM	?
COc1ccc(CNS(=O)(=O)c2ccc(F)c(C(=O)Nc3ccccc3OC)c2)cc1	i	i	i	i	i	i
O=C(CCC(=O)Nc1ccccc1Cl)NN=C1CCCC1	i	?	i	i	i	i
C[C@@H]1CN([C@@H](C)CO)C(=O)c2cc(NS(=O)(=O)c3ccc(F)cc3)ccc2O[C@@H](C)CCCCO[C@H]1CN(C)C(=O)NC1CCCCC1	i	i	?	i	?	23µM
COc1cccc(CNC(=O)Cn2ncc3c(=O)oc4ccccc4c32)c1	i	i	i	i	?	?
CCOC(=O)c1c(C)[nH]c(C(=O)OCC(=O)N2CCN(S(=O)(=O)c3ccc(C)cc3C)CC2)c1C	i	?	?	i	?	?
Cc1ccc2c(c1)N(CC(=O)NCCCN1CCOCC1)C(=O)C(C(C)C)O2 (centres undefined)	i	i	i	i	i	i
Cc1cc2c(cc1C)NC(CC(=O)Nc1ccccc1SC(F)(F)F)C(=O)N2 (centres undefined)	nt	i	i	nt	16µM	?
Cc1ccc(CCNC(=O)CCCn2nc(C)c3c(C)n(-c4ccc(C)cc4)nc3c2=O)cc1	i	i	i	i	?	14.6µM
